About 14,000 (4.5%) of roughly 310,000 compounds showed an effect of 50% or more. Effects have a minus sign here. Only a selection was taken, and strong results are over-represented in it overall.
Target: human ether-à-go-go-related gene (hERG) potassium channel (human, UniProt Q12809)
Experiment: primary screen, population patch clamp on CHO cells stably expressing hERG; higher = less effect of the substance
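Note: peak tail current of the secondary pulse compared with the same well before compound.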

Sequence of human ether-à-go-go-related gene (hERG) potassium channel (Q12809 whole entry, looked up): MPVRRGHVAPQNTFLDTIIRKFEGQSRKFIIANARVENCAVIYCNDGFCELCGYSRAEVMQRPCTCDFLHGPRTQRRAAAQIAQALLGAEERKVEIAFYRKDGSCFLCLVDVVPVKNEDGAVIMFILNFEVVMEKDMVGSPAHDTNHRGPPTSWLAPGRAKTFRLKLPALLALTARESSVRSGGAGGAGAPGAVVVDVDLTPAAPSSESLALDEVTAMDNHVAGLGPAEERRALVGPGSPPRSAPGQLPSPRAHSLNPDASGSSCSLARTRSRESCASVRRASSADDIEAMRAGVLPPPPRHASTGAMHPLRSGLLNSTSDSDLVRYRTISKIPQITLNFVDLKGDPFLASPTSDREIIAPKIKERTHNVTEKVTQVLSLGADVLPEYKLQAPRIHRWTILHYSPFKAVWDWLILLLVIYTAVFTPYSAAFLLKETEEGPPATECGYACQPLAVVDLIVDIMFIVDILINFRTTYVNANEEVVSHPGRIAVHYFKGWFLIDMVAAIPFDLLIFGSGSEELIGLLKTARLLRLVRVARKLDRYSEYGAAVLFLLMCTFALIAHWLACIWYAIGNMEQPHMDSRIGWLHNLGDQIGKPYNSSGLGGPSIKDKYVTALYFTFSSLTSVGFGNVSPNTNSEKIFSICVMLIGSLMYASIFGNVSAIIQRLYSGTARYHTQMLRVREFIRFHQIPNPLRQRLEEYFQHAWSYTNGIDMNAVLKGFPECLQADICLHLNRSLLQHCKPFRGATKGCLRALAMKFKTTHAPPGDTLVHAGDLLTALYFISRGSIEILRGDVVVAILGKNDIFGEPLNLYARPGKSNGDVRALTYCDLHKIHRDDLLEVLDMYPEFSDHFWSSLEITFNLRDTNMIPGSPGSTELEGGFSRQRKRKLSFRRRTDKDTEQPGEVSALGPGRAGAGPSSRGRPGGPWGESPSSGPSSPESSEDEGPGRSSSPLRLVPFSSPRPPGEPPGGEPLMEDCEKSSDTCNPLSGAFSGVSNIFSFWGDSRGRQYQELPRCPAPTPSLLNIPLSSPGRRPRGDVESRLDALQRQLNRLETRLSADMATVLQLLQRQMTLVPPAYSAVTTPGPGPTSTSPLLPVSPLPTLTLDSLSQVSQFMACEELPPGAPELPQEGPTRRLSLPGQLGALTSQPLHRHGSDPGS

Structure (SMILES)	hERG current change (%, negative = inhibition) at 10uM [%]
Cc1cccn2c(=O)c(/C=C(\C#N)S(=O)(=O)c3ccccc3)c(N3CCC(C(N)=O)CC3)nc12	-75.4
CCn1c(=O)cc(OCC(=O)NCCCN2CCC(C)CC2)c2ccccc21	-8.39
CCOC(=O)C1CCCN(CC(O)COCc2ccc3c(c2)OCO3)C1 (stereo not shown)	-23.5
CN1CCN(c2ccc(S(=O)(=O)N3CCOCC3)cc2NC(=O)CCc2ccccc2)CC1	-8.75
N=c1c2c(-c3ccccc3)c(-c3ccccc3)n(Cc3ccco3)c2ncn1CCN1CCOCC1	-75.9
Cc1cc(N2CCN(Cc3cn(C)nc3-c3ccccc3F)CC2)cc(C)n1	-35
CC(CCc1ccc(O)cc1)NCCC(c1ccccc1)c1ccccc1 (stereo not shown)	-76.1
O=C(c1ccc([N+](=O)[O-])o1)N1CCN(c2nc3c(F)cc(F)cc3s2)CC1	-54.7
O=C(CSc1nc(=O)n(CCCN2CCOCC2)c2c1CCCC2)Nc1ccc(F)c(F)c1	-58
COc1cc(S(=O)(=O)N(Cc2cccnc2)Cc2ccco2)ccc1-n1cnnn1	-52.3
CCOC(=O)C1(CC2CCCCO2)CCN(Cc2cc3ccccc3[nH]2)CC1 (stereo not shown)	-46.1
COc1ccc(Br)cc1CNCC1CCCO1 (stereo not shown)	5.7
Cc1ccc(Cc2nnc3n(-c4cccc(C)c4)nc(C(=O)c4ccccc4)n3c2=O)cc1	-3.85
Cl.N=c1n(CCO)c2ccccc2n1CCOc1ccc(Cl)cc1Cl	-63.8
COC(=O)C1=C(C)N(Cc2cccnc2)C(=O)/C1=C\c1sccc1C	-79.2
O=C(NCc1ccc(F)cc1)C1CCCN(c2cnccn2)C1 (stereo not shown)	-65
Cc1ccccc1NC(=O)Cn1c(NCC(C)O)nc2ccccc21 (stereo not shown)	-2.11
CCOC(=O)c1cccc(N2C(=O)c3ccccc3S2(=O)=O)c1	-59.5
CC(C)[C@H](NC(=O)c1c(F)cccc1F)C(=O)N1CCN(c2ccc(F)cc2)CC1	-54.2
Cc1sc2c(c1C)c(=O)n(-c1ccc(Cl)cc1)c(=O)n2Cc1cc(=O)n2ccccc2n1	-36.4
C=CCn1cc(C(=O)OC)c(=O)c2cc(S(=O)(=O)N3CCC(C)CC3)ccc21	-39
CCOC(=O)C1CCCN(Cc2ccc(OC)c(OCc3ccccc3)c2)C1 (stereo not shown)	-46.1

Structure (SMILES)	hERG current change (%, negative = inhibition) at 10uM [%]
Cc1ccc(CSc2nnc(-c3ccncc3)n2C)cc1	4.36
COc1ccc(/C=C/CN2CCN(CC(C)C)C(CCO)C2)cc1 (stereo not shown)	-52.2
S=C(NCCc1cnc[nH]1)NC1CCCC1	23.2
COc1ccc(C(c2nnnn2Cc2ccccc2)N2CCN(C(=O)c3ccco3)CC2)cc1 (stereo not shown)	-60.6
CC1(C)CC(=O)C(C(c2ccc(Br)cc2)C2C(=O)CC(C)(C)CC2=O)C(=O)C1	0.769
COc1cc(-c2nc3ccc4ccccc4c3c3c2CCC3)ccc1O	13.8
CCCOc1ccccc1N/C(N)=N/c1nc(C)cc(C)n1	-85.8
Cc1cc(C)cc(NC(=O)NCC(O)COc2ccc([N+](=O)[O-])cc2)c1 (stereo not shown)	-42.3
Cn1cnc2cc(NCc3ccccc3O)ccc21	6.3
COc1ccc(N(C(=O)c2snc(C(N)=O)c2N)C(C(=O)NC2CCCC2)c2cc(OC)ccc2OC)c(OC)c1 (stereo not shown)	20.9
CCOC(=O)c1cc(S(=O)(=O)N2CCc3ccccc32)cn1C	-0.504
CCOC(=O)C1CCN(C(=O)Cc2ccc(C)cc2)CC1	-1.62
Cc1noc(C)c1NC(=O)N1CCN(Cc2ccccc2)CC1	8.04
CC(C)(C)C(=O)N1N=C(c2ccc(NS(C)(=O)=O)cc2)CC1c1cccs1 (stereo not shown)	-18.6
COc1ccccc1N1C(=O)NC(=O)C(CCc2ccncc2)(CCc2ccncc2)C1=O	-46.6
CC1(C)Cc2c(C#N)c(NCCN3CCOCC3)nc(-c3ccccc3)c2CO1	-17.1
CCOc1ccc(S(=O)(=O)N2CCOCC2)cc1NC(=O)CN1C(=O)NC2(CCCCC2)C1=O	-17.9
COc1ccc2[nH]c(=O)c(CN(CCN3CCCC3)C(=O)Nc3ccccc3Cl)cc2c1	-47.6
COc1ccc(NC(=S)N2CCCC(c3nc4ccc(C)cc4[nH]3)C2)cc1 (stereo not shown)	-10.5
COc1ccccc1-n1c(C)nnc1SCC(=O)NCc1ccccc1	11.5
COc1cccc(/C=N/NC(=O)C(C)n2nnc3ccccc32)c1 (stereo not shown)	-1.1
CCC1Oc2ccc(C)cc2N(CC(=O)N2CCOCC2)C1=O (stereo not shown)	4.58

Structure (SMILES)	hERG current change (%, negative = inhibition) at 10uM [%]
CCN(CC)S(=O)(=O)c1ccc(N2CCN(CCO)CC2)nc1	-3.97
COCCn1c(SCC(=O)Nc2cc(C)on2)nnc1-c1ccco1	-4.67
O=C(NC1CCCCCCC1)c1ccc(F)cc1	4.61
COc1ccc(S(=O)(=O)N2CCN(C/C=C/c3ccccc3)CC2)cc1F	-30.1
O=C(c1ccc(Br)o1)N1CCN(Cc2ccccc2Cl)CC1	-12.6
CCOc1nc(NCCN2CCOCC2)nc(Nc2ccc([N+](=O)[O-])cc2)n1	-93.1
COc1ccc(NC(=O)CCN2CCN(S(=O)(=O)c3ccc(OC)cc3)CC2)cc1	-25
Cc1nn(CCC(=O)Nc2cccc(C#N)c2)c(C)c1S(=O)(=O)N1CCCCC1	-1.67
COc1ccc(C(=O)NC2CC2)cc1OC1CCN(Cc2ccc(SC)cc2)CC1	-88.7
COc1ccccc1/C=C/CN1CCN(Cc2ccc(C)o2)C(CCO)C1 (stereo not shown)	-12
CC(=O)Cc1nsc(NC(=O)c2cccc(F)c2)n1	12.5
CCCCNC(C(=O)Nc1ccc([N+](=O)[O-])cc1Br)c1ccccc1 (stereo not shown)	5.72
COc1cc(NC(=O)C/C(C)=N/NC(=O)C2CCCCC2)c(OC)cc1Cl	9.28
Cc1cc(NC(=O)CSc2nc(=O)n(CCN(C)C)c3c2CCCC3)no1	-6.91
NC(=O)c1c(NC(=O)c2ccccc2Cl)sc2c1CCC2	15.1
Cc1ccc2c(c1)N(C(=O)CCC(=O)NC1CCCCCC1)CC(C)O2 (stereo not shown)	-18.5
CC1CCN(CCOCCOc2ccccc2-c2ccccc2)CC1	-57.2
O=C(CN1CCN(Cc2ccccc2)CC1)N/N=C/C=C/c1ccco1	-47.2
Cn1c(SCC(=O)Nc2ccc(F)cc2)nc2c(c1=O)SCC2	-6.44
COc1ccc(C(=O)N(C)Cc2cnn(Cc3ccccc3)c2)cc1S(=O)(=O)N1CCOCC1	-27
CCOc1ccccc1NC(=O)COc1ccc(S(=O)(=O)N2CCCC2)cc1	-4.32
O=[N+]([O-])c1ccc2c(c1)C(N1CCOCC1)/C(=C/COc1ccc(Cl)cc1Cl)O2 (stereo not shown)	-1.06

Structure (SMILES)	hERG current change (%, negative = inhibition) at 10uM [%]
O=C(C1CCCN(Cc2ccccc2)C1)N1CCCCC1.O=C(O)C(=O)O (stereo not shown)	11.3
O=C(Nc1ccccc1Cl)N1CCN(c2ccc3nnc(-c4ccc(F)cc4)n3n2)CC1	-42.1
O=C(CN1CCc2ccccc2C1)Nc1ccccc1C(=O)NC1CC1	-24.5
Cc1ccc(NC(=O)c2c(-c3ccccc3Cl)noc2C)nc1	1.56
CCCCOc1cccc(C(=O)NC(=S)Nc2cccc(NC(=O)c3ccccc3Cl)c2)c1	-8.49
CCOC(=O)c1c(NC(=O)CSc2nc3c(c(=O)n(C)c(=O)n3C)n2C(C)C)sc(C)c1C	-0.527
COc1ccccc1C(O)P(=O)(OCC(C)C)c1ccc(N(C)C)cc1 (stereo not shown)	-0.204
Cc1cc(C)c(C)c(S(=O)(=O)N2CCN(Cc3nc4ccccc4[nH]3)CC2)c1C	0.133
COC(=O)C1=C(N)Oc2cc(C)n(C)c(=O)c2C1c1ccc(Cl)cc1 (stereo not shown)	6.7
CCn1c(COc2cccc(C)c2)nnc1SCC(=O)Nc1cccc(C(=O)O)c1	9.41
CC(=O)c1ccc(O)c(CSC2=NCCS2)c1	19.8
COc1ccc(CNC(=O)[C@]2(C)CCC[C@@]3(C)C4CC[C@@]5(C)C[C@]4(CCC32)CC5=O)cc1 (stereo partly shown)	10.2
Cn1c(SCC(=O)c2cccs2)nnc1-c1ccco1	11.8
Cc1ccc(S(=O)(=O)NNC(=O)C2COc3ccccc3O2)cc1 (stereo not shown)	5.24
CC(=O)NS(=O)(=O)c1ccc(N/C(N)=N/c2nc(C)cc(C)n2)cc1	13.3
O=C(CN1CCN(Cc2ccc3c(c2)OCO3)CC1)Nc1ccc(F)cc1	-81.7
Cl.OCCN1CCN(CC(O)COCCOc2ccc(Br)cc2)CC1 (stereo not shown)	-20.2
CCOC(=O)C1(CCc2ccccc2)CCN(Cc2ccc3c(c2)OCCO3)CC1	-84.4
O=C(NCCN1CCOCC1)c1ccc(Cl)cc1	16
Cc1ccc(OCC(=O)N2CCN(C(=O)c3cccnc3)CC2)cc1	-4.29
CN([C@@H](C(=O)OC(C)(C)C)c1ccccc1)S(=O)(=O)c1cccc(S(=O)(=O)N(C)[C@@H](C(=O)OC(C)(C)C)c2ccccc2)c1	14.3
COc1ccc(OC)c2sc(N(CCN(C)C)C(=O)c3ccc4ccccc4c3)nc12.Cl	-11.3
